Laboratory results reported in PubChem BioAssay (Tox21).
Inconclusive results are not listed. The source made the active and inactive calls. Unless noted, the call rests on the fitted dose curve; in most records, active means well fitted curve in the direction sought with a large enough effect in the repeat runs; inconclusive means weak or mixed curves; inactive means no such curve, though single readings can be large; an effect the other way counts as inactive or inconclusive.

Legend:
[1] = qHTS assay to identify small molecule agonists of the hypoxia (HIF-1) signaling pathway (AID 1224846; active means well fitted activation curve with a large enough effect in the signal ratio in the repeat runs, not every such curve was filed as active; the % refers to the signal ratio)
How it was run: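 Reporter induction in HRE-bla ME-180 cells is taken as agonism: cells sit 5 hrs after plating, receive compounds or DMSO only, incubate 17 hrs at 37C under 5% CO2, and are loaded with CCF4-AM for beta-lactamase FRET measurement.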

[2] = qHTS assay to identify small molecule agonists of H2AX - cell viability counter screen (AID 1224847; calls by dose curve;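 further: wild-type CHO-K1 cells; top concentration of the series differs between compounds; nearly all actives have a fitted effect of over 30% in size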)
How it was run: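 CHO-K1 cells plated overnight at 37C, then exposed 3 h at 37C to compounds at 15 concentrations (0.76% DMSO final). Viability by CellTiter-Glo luminescence after 30 min at room temperature.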

[3] = qHTS assay to identify small molecule antagonists of the estrogen related receptor (ERR) signaling pathway from Tox21 library (AID 1224848); further: nearly all actives have a fitted effect of over 50% in size
How it was run: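 First, 2,000 ERR cells per well were plated and held 6 h at 37 C/5% CO2. Next, compounds in DMSO were pinned in and left 18 h at 37 C. Finally, ONE-Glo was added and luminescence read after 30 min at room temperature.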

[4] = qHTS assay to identify small molecule agonists of the estrogen related receptor (ERR) signaling pathway from Tox21 library (AID 1224849; calls by dose curve; further: nearly all actives have a fitted effect of over 15% in size); settings: ERR reporter cell line, ONE-Glo luciferase, 18 h; at 92.4 µM (top of the series) unless noted
How it was run: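 Tox21 compounds tested for ERR agonism in an NTP reporter cell line: 18 h treatment at 37 C, then ONE-Glo luminescence.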

[5] = qHTS RealTime-Glo MT Cell Viability Assay in HepG2 cells - 24 hour (AID 1224867); further: nearly all actives have a fitted effect of over 50% in size
How it was run: (§1)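 Viability was tracked continuously by NanoLuc luminescence from prosubstrate reduced by living HepG2 cells, at successive time points over 40 h of compound exposure. Cells with reagent were preincubated 5 h at 37 °C before compound addition.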

[6] = qHTS RealTime-Glo MT Cell Viability Assay in HEK293 cells - 32 hour (AID 1224868); further: top concentration of the series differs between compounds; nearly all actives have a fitted effect of over 50% in size
How it was run: (§2)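 Viability tracked continuously by luminescence as live cells reduce a prosubstrate for NanoLuc; HEK293 cells preincubated 5 h, compound-treated at 37 C, and read at 0, 8, 16, 24, 32 and 40 h.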

[7] = A CellTox Green Cytotoxicity Assay to monitor cytotoxicity in HEK293 cells - 0 hour (AID 1224869); further: nearly all actives have a fitted effect of over 50% in size
How it was run: (§3)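 Tox21 screen in HEK293: membrane-impermeant cyanine dye fluoresces on binding dead-cell DNA; compound pinned 5 h post-seeding, plates held at 37 C, signal read repeatedly through 40 h.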

[8] = qHTS RealTime-Glo MT Cell Viability Assay in HepG2 cells - 40 hour (AID 1224870); further: nearly all actives have a fitted effect of over 50% in size
How it was run: (§4)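 HepG2 cells mixed with RealTime-Glo MT reagents (NanoLuc plus cell-permeant prosubstrate) were seeded at 600 cells/well, incubated 5 h at 37 C/5% CO2, then pinned with compounds in DMSO; nonlytic luminescence tracked viability during 40 h treatment.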

[9] = A CellTox Green Cytotoxicity Assay to monitor cytotoxicity in HEK293 cells - 40 hour (AID 1224871); further: nearly all actives have a fitted effect of over 45% in size
How it was run: as §3

[10] = qHTS RealTime-Glo MT Cell Viability Assay in HEK293 cells - 16 hour (AID 1224872)
How it was run: as §2

[11] = qHTS RealTime-Glo MT Cell Viability Assay in HepG2 cells - 8 hour (AID 1224873); further: nearly all actives have a fitted effect of over 55% in size
How it was run: as §4

[12] = qHTS RealTime-Glo MT Cell Viability Assay in HEK293 cells - 40 hour (AID 1224874); settings: RealTime-Glo luminescence; max response: active compounds read low; further: nearly all actives have a fitted effect of over 50% in size
How it was run: (§5)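 HEK293 + NanoLuc + prosubstrate, 600 cells/well; 5 h, 37 C/5% CO2; compound 23 nL in DMSO by pintool; 37 C; luminescence read at 0, 8, 16, 24, 32 and 40 h time points.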

[13] = A CellTox Green Cytotoxicity Assay to monitor cytotoxicity in HEK293 cells - 24 hour (AID 1224875); further: nearly all actives have a fitted effect of over 45% in size
How it was run: as §3

[14] = A CellTox Green Cytotoxicity Assay to monitor cytotoxicity in HepG2 cells - 16 hour (AID 1224876); further: nearly all actives have a fitted effect of over 45% in size
How it was run: (§6)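 Measurements at 0, 8, 16, 24, 32 and 40 h of treatment captured CellTox Green fluorescence in HepG2 cells that had been co-plated with reagent and preincubated 5 h at 37 C/5% CO2.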

[15] = A CellTox Green Cytotoxicity Assay to monitor cytotoxicity in HepG2 cells - 24 hour (AID 1224878); further: nearly all actives have a fitted effect of over 45% in size
How it was run: as §6

[16] = A CellTox Green Cytotoxicity Assay to monitor cytotoxicity in HepG2 cells - 40 hour (AID 1224879); further: nearly all actives have a fitted effect of over 40% in size; further: potency means the concentration at half of the fitted maximal effect
How it was run: as §6

[17] = qHTS RealTime-Glo MT Cell Viability Assay in HEK293 cells - 0 hour (AID 1224880)
How it was run: as §5

[18] = A CellTox Green Cytotoxicity Assay to monitor cytotoxicity in HEK293 cells - 32 hour (AID 1224881); further: nearly all actives have a fitted effect of over 40% in size
How it was run: as §3

[19] = A CellTox Green Cytotoxicity Assay to monitor cytotoxicity in HepG2 cells - 0 hour (AID 1224882); further: nearly all actives have a fitted effect of over 35% in size
How it was run: as §6

[20] = qHTS RealTime-Glo MT Cell Viability Assay in HepG2 cells - 32 hour (AID 1224877); further: nearly all actives have a fitted effect of over 55% in size
How it was run: as §1
On the % scale 0 is the no-effect control and ±100 the full control effect.

CCCCCCCCCCCCCOP(=O)(O)O
inactive: outcome [1] | Potency [2] | Potency [3] | activity change, positive = activation [4] -2% | Potency [5] | Potency [6] | Potency [7] | Potency [8] | Potency [9] | Potency [10] | Potency [11] | max response [12] -0.341% | Potency [13] | Potency [14] | Potency [15] | Potency [16] | Potency [17] | Potency [18] | Potency [19]

C=C/C=C/C=C/CCCCC
inactive: activation [1] 0.434% [at 15.8 µM] | activity change, negative = cytotoxicity [2] -1.43% [at 31.6 µM] | activity, negative = inhibition [3] 3.04% [at 19 µM] | activity change, positive = activation [4] 1.56% [at 19 µM] | activity change, negative = cytotoxicity [5] -0.964% [at 15.8 µM] | activity change, negative = cytotoxic [6] 0.818% [at 15.8 µM] | cytotoxicity [7] -0.619% [at 15.8 µM] | activity change, negative = cytotoxic [8] 24.6% [at 15.8 µM] | cytotoxicity increase [9] 10.9% [at 15.8 µM] | activity change, negative = cytotoxicity [10] 13.8% [at 15.8 µM] | viability change, negative = cytotoxic [11] -19.2% [at 15.8 µM] | max response [12] -0.0339% | activity change [13] 1.62% [at 15.8 µM, active compounds read high] | cytotoxicity increase [14] -3.81% [at 15.8 µM] | activity change, negative = cytotoxic [20] 7.06% [at 15.8 µM] | cytotoxicity [15] -3.54% [at 15.8 µM] | cytotoxicity increase [16] -4.48% [at 15.8 µM] | activity change, negative = cytotoxicity [17] 0.841% [at 15.8 µM] | cytotoxicity increase [18] 13.2% [at 15.8 µM] | cytotoxicity [19] -3.64% [at 15.8 µM]

CCCCCCCC/C=C/CCCOC(C)=O
inactive: outcome [1] | Potency [2] | Potency [3] | activity change, positive = activation [4] 1.58% | Potency [5] | Potency [6] | Potency [7] | Potency [8] | Potency [9] | Potency [10] | Potency [11] | max response [12] 4.7% | Potency [13] | Potency [14] | Potency [15] | Potency [16] | Potency [17] | Potency [18] | Potency [19]

Cc1cccc(N(C)C)c1
inactive: outcome [1] | Potency [2] | Potency [3] | activity change, positive = activation [4] -0.051% | Potency [5] | Potency [6] | Potency [7] | Potency [8] | Potency [9] | Potency [10] | max response [12] 7.91% | Potency [13] | Potency [14] | Potency [20] | Potency [15] | Potency [16] | Potency [17] | Potency [18] | Potency [19]

CCO[Si](C)(C)OCC
inactive: outcome [1] | Potency [2] | Potency [3] | activity change, positive = activation [4] -0.643% | Potency [5] | Potency [6] | Potency [7] | Potency [8] | Potency [9] | Potency [10] | max response [12] -0.247% | Potency [13] | Potency [14] | Potency [20] | Potency [15] | Potency [16] | Potency [17] | Potency [18] | Potency [19]

CC1(C)C(=O)N(Br)C(=O)N1Br
inactive: outcome [1] | Potency [2] | Potency [3] | activity change, positive = activation [4] 3.41% | Potency [5] | Potency [6] | Potency [7] | Potency [8] | Potency [9] | Potency [10] | Potency [11] | max response [12] -1.21% | Potency [13] | Potency [14] | Potency [20] | Potency [15] | Potency [16] | Potency [17] | Potency [18] | Potency [19]

C#CC(O)CCC (stereo not drawn)
inactive: outcome [1] | Potency [2] | Potency [3] | activity change, positive = activation [4] 6.08% | Potency [5] | Potency [6] | Potency [7] | Potency [8] | Potency [9] | Potency [10] | max response [12] 0.0439% | Potency [13] | Potency [14] | Potency [20] | Potency [15] | Potency [16] | Potency [17] | Potency [18] | Potency [19]

CCCCCCCC(=O)OCC
inactive: outcome [1] | Potency [2] | Potency [3] | activity change, positive = activation [4] 0.783% | Potency [5] | Potency [6] | Potency [7] | Potency [9] | Potency [10] | Potency [11] | Potency [13] | Potency [14] | Potency [20] | Potency [15] | Potency [16] | Potency [17] | Potency [18] | Potency [19]

CCN1CCN(c2cc(-c3ccc(F)cc3)c3c(n2)CCCCCC3)CC1
active: Potency [16] 11.7 µM
inactive: activation [1] 1.71% [at 15.8 µM] | activity change, negative = cytotoxicity [2] -6.38% [at 31.6 µM] | activity, negative = inhibition [3] -10.2% [at 19 µM] | activity change, positive = activation [4] -5.69% [at 19 µM] | activity change, negative = cytotoxicity [5] -8.27% [at 15.8 µM] | activity change, negative = cytotoxic [6] -11.6% [at 15.8 µM] | cytotoxicity [7] -14.4% [at 15.8 µM] | activity change, negative = cytotoxic [8] -8.41% [at 15.8 µM] | cytotoxicity increase [9] 9.69% [at 15.8 µM] | activity change, negative = cytotoxicity [10] 2.72% [at 15.8 µM] | viability change, negative = cytotoxic [11] 1.26% [at 15.8 µM] | max response [12] -18.7% | activity change [13] 2.45% [at 15.8 µM, active compounds read high] | cytotoxicity increase [14] 12.3% [at 15.8 µM] | activity change, negative = cytotoxic [20] -10.2% [at 15.8 µM] | cytotoxicity [15] 24% [at 15.8 µM] | activity change, negative = cytotoxicity [17] 9.2% [at 15.8 µM] | cytotoxicity increase [18] 10% [at 15.8 µM] | cytotoxicity [19] -0.25% [at 15.8 µM]
